Test results taken from PubChem BioAssay (Tox21).
Where “and” joins values, the source holds several entries; their conditions need not be identical. Equal entries are not always repeated. Inconclusive results are not listed. Where a call stands in place of a potency, no number is given. Some compounds were tested as several samples or in several runs, with calls that do not always agree. Calls of active or inactive are those of the source. Unless noted, calls follow the shape of the full dose curve.

Tests used:
[1] = Nuclear factor erythroid 2-related factor 2/antioxidant responsive element (Nrf2/ARE) small molecule agonists: qHTS cell viability counter screen in human keratinocytes (AID 1919968; active = well fitted curve in the direction sought with a large enough effect in the repeat runs; an effect the other way counts as inactive or inconclusive; also: nearly all actives have a fitted effect of over 55% in size; also: potency is read from the fitted curve at half-maximal effect)
Procedure, shortened: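 CellTiter-Fluor fluorescence, read 1 h after reagent, gave viability in the same wells as the ARE-luciferase assay. KeratinoSens cells (1,500/well) had 23 h compound exposure at 37 C/5% CO2 following 5 h plating.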

[2] = Nuclear factor erythroid 2-related factor 2/antioxidant responsive element (Nrf2/ARE) small molecule agonists: luciferase reporter gene qHTS assay in human keratinocytes (AID 1919969); also: nearly all actives have a fitted effect of over 35% in size; also: potency is read from the fitted curve at half-maximal effect
[3] = target: Gonadotropin-releasing hormone receptor (Homo sapiens) (UniProt P30968); assay: Human gonadotropin-releasing hormone receptor (GnRHR) small molecule agonists, calcium flux assay in GnRHR-HEK293 cells (AID 1920063); also: nearly all actives have a fitted effect of over 35% in size
Procedure, shortened: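 Agonist mode: compounds at 15 concentrations, in triplicate, went onto calcium dye-loaded GnRHR-HEK293 cells. Intracellular calcium was then followed as 480/540 nm fluorescence at 1 s intervals over 3 min.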

[4] = target: KiSS-1 receptor (Homo sapiens) (UniProt Q969F8); assay: Human kisspeptin (KISS1R) small molecule agonists, calcium flux assay in KISS1R-HEK293 cells (AID 1920064; active = well fitted curve in the direction sought with a large enough effect in the repeat runs; an effect the other way counts as inactive or inconclusive)
Procedure, shortened: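 Agonist mode: intracellular calcium rise tracked at 1 s intervals over 3 min (480/540 nm) immediately after compound addition to dye-loaded KISS1R-HEK293 stable cells. Each compound tested at 15 concentrations in triplicate.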

[5] = G protein-coupled receptor (GPCR) small molecule agonists, calcium flux assay: HEK293 wild type cell line counter screen (AID 1920065)
Procedure, shortened: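 Calcium flux counter screen: compound added in agonist mode at 15 concentrations in triplicate to dye-loaded parental HEK293 cells. Fluorescence (480/540) read kinetically for 3 min; ATP served as positive control.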

[6] = p53 small molecule agonists, cell-based qHTS assay with human liver microsomes (AID 1963577);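 also: p53 response element beta-lactamase reporter cells with liver microsomes plus NADPH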
Procedure, shortened: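 Steps: plate p53RE-bla cells, incubate 5 h at 37 C; add compound in DMSO; add microsomes (0.5 mg/mL final) and NADPH (0.5 mg/mL final); incubate 16 h at 37 C; add LiveBLAzer, 2 h RT; read fluorescence.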

[7] = p53 small molecule agonists, cell-based qHTS assay with rat liver microsomes (AID 1963578)
Procedure, shortened: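 Metabolic activation is supplied by rat liver microsomes with NADPH (each 0.5 mg/mL final). p53RE-bla cells incubate with compound 16 h at 37 C; reporter activity is measured by LiveBLAzer fluorescence.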

[8] = p53 small molecule agonists, cell-based qHTS assay with human liver microsomes: qHTS cell viability counter screen (AID 1963579); also: nearly all actives have a fitted effect of over 45% in size
Procedure, shortened: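 After the 460/530 nm beta-lactamase read, CellTiter-Glo was added to the same wells and luminescence measured after 30 min at room temperature, giving viability of p53RE-bla cells treated 16 h with compounds plus microsomes and NADPH.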

[9] = p53 small molecule agonists, cell-based qHTS assay with rat liver microsomes: qHTS cell viability counter screen (AID 1963580); also: nearly all actives have a fitted effect of over 45% in size
Procedure, shortened: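 After the beta-lactamase ratio was read, CellTiter-Glo was added to the same wells and luminescence measured at 30 min; cells had been treated 16 h at 37 C with compounds, rat liver microsomes and NADPH (0.5 mg/mL final each).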

[10] = p53 small molecule agonists, cell-based qHTS assay: qHTS cell viability counter screen (AID 1963581); also: nearly all actives have a fitted effect of over 45% in size
Procedure, shortened: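 Counter screen read by CellTiter-Glo luminescence (ATP content, 30 min at room temperature), run in the same wells as the beta-lactamase reporter read. HCT-116 p53RE-bla cells saw compounds for 16 h at 37 C.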

[11] = p53 small molecule agonists, cell-based qHTS assay (AID 1963582; active = well fitted activation curve with a large enough effect in the signal ratio in the repeat runs, not every such curve was filed as active; the % refers to the signal ratio)
Procedure, shortened: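 Read-out is beta-lactamase FRET fluorescence after 2 h at room temperature with LiveBLAzer B/G substrate. p53 response element-bla cells were treated 16 h at 37 C with compounds in DMSO, added 5 h after seeding.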

[12] = target: 5-hydroxytryptamine receptor 2A (Homo sapiens) (UniProt P28223); assay: 5-hydroxytryptamine receptor 2A (HTR2A) small molecule antagonists, cell-based qHTS assay (AID 1963586); also: nearly all actives have a fitted effect of over 45% in size
Procedure, shortened: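 CHO cells stably expressing human HTR2A were plated for 18 h at 37 C, then loaded with calcium dye for 1 h. Compounds were preincubated 5 min at room temperature before DOI (4 nM solution) was added. Kinetic fluorescence was read for 3 min.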

[13] = target: 5-hydroxytryptamine receptor 2A (Homo sapiens) (UniProt P28223); assay: 5-hydroxytryptamine receptor 2A (HTR2A) small molecule agonists, cell-based qHTS assay (AID 1963587); also: nearly all actives have a fitted effect of over 30% in size
Procedure, shortened: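 CHO cells stably expressing human HTR2A, plated 18 h, loaded with calcium dye 1 h at 37 C. Agonist mode: compounds added and intracellular calcium fluorescence recorded kinetically for 2 min at 1 sec intervals.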

[14] = target: Muscarinic acetylcholine receptor M1 (Homo sapiens) (UniProt P11229); assay: Cholinergic receptor muscarinic 1 (CHRM1) small molecule agonists, cell-based qHTS assay (AID 1963589); also: nearly all actives have a fitted effect of over 35% in size
Procedure, shortened: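 Agonist-mode calcium-flux screen: compounds at 15 concentrations, three independent runs, were pin-transferred onto dye-loaded human CHRM1-CHO cells. Fluorescence was then recorded kinetically every second over minutes.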

[15] = cAMP Responsive Elements (CRE) small molecule agonists, cell-based qHTS assay (AID 1963590)
Procedure, shortened: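 Agonist mode: compound added to CRE-bla HEK 293T cells (2,000/well, 18 h after plating) for 3 h at 37 C/5% CO2. Reporter activity detected via FRET beta-lactamase substrate, 2 h room-temperature loading.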

[16] = cAMP Responsive Elements (CRE) small molecule antagonists, cell-based qHTS assay (AID 1963591; active = well fitted inhibition curve with a large enough effect in the signal ratio in the repeat runs, not every such curve was filed as active; the % refers to the signal ratio)
Procedure, shortened: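 Antagonist mode: compounds are added alongside the adenylyl cyclase activator NKH477 (0.25 uM final) to CRE-bla HEK293T cells for 3 h. LiveBLAzer FRET substrate, 2 h at room temperature, reports bla expression.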

[17] = target: Beta-2 adrenergic receptor (Homo sapiens) (UniProt P07550); assay: Adrenergic beta2 receptor (ADRB2) small molecule antagonists, cell-based qHTS assay (AID 1963592); also: series mostly up to about 92 µM; nearly all actives have a fitted effect of over 50% in size
Procedure, shortened: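 Assay format: CHO-ADRB2 cells, 18-20hr seeding at 37C/5% CO2, then compound plus 1nM isoproterenol agonist mix for 0.5hr RT. Homogeneous time-resolved fluorescence cAMP detection after 1hr, expressed as 665/615 nm ratio.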

[18] = target: D(2) dopamine receptor (Homo sapiens) (UniProt P14416); assay: Dopamine D2 receptor (DRD2) small molecule agonists, cell-based qHTS assay (AID 1963594); also: nearly all actives have a fitted effect of over 35% in size
Procedure, shortened: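 HEK293 cells stably expressing human DRD2, pre-treated with PDE inhibitor Ro20-1724 (0.1 mM final) and compound 10 min at room temperature, then stimulated with NKH477 (200nM […]) for 30 min. cAMP read by HTRF (665/620 nm).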

[19] = target: D(2) dopamine receptor (Homo sapiens) (UniProt P14416); assay: Dopamine D2 receptor (DRD2) small molecule antagonists, cell-based qHTS assay (AID 1963595; active = well fitted inhibition curve with a large enough effect in the signal ratio in the repeat runs, with a control signal flat; the % refers to the signal ratio)
Procedure, shortened: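 HEK293 cells stably expressing DRD2, preincubated with 0.1 mM Ro20-1724 and compounds 10 min, were stimulated with 200 nM NKH477 plus 12 nM quinpirole for 30 min at room temperature; cAMP measured by HTRF (665/620 nm).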

[20] = target: Beta-2 adrenergic receptor (Homo sapiens) (UniProt P07550); assay: Adrenergic beta2 receptor (ADRB2) small molecule agonists, cell-based qHTS assay (AID 1963593);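 also: CHO cells stably overexpressing human ADRB2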
Procedure, shortened: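 CHO cells stably over-expressing ADRB2 were plated overnight at 37C, then dosed with compounds plus a stimulation mix containing 100uM IBMX and 25uM Ro-20-1724 for 0.5hr at room temperature. cAMP was measured by HTRF competition, 1hr.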

Sequence of Gonadotropin-releasing hormone receptor (Homo sapiens) (P30968 whole entry, looked up): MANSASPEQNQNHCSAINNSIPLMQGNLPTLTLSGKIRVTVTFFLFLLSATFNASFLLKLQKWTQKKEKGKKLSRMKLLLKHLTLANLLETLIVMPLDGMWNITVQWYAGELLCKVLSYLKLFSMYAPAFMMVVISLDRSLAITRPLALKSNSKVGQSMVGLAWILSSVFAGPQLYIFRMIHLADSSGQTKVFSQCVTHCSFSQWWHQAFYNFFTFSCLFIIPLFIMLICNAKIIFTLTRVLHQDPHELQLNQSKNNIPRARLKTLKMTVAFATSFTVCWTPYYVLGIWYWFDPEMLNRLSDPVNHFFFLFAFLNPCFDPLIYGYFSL
Sequence of D(2) dopamine receptor (Homo sapiens) (P14416 whole entry, looked up): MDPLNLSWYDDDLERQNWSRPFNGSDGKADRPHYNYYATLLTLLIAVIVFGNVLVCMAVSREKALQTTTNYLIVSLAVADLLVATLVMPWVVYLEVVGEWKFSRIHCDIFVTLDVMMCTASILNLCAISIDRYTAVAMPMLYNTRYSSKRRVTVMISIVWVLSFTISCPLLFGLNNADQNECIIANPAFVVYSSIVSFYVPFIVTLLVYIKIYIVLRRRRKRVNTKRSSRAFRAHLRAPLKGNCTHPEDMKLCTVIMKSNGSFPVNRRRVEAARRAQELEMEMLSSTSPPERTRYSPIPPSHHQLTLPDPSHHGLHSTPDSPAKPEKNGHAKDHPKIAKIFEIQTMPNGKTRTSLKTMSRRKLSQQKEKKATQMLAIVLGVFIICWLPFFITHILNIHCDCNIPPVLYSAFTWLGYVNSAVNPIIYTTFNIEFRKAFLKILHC
Sequence of Beta-2 adrenergic receptor (Homo sapiens) (P07550 whole entry, looked up): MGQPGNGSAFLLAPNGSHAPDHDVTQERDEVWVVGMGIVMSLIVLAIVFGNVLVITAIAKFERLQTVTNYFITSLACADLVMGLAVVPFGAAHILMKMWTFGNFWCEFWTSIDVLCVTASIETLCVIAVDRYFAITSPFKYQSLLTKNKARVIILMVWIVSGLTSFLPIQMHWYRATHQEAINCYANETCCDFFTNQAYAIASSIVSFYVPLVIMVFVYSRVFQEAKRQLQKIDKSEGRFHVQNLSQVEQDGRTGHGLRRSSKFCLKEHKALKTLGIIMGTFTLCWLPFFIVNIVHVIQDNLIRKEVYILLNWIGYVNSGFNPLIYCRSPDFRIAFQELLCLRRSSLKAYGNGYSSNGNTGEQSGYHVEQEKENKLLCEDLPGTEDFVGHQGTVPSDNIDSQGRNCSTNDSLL
Sequence of 5-hydroxytryptamine receptor 2A (Homo sapiens) (P28223 whole entry, looked up): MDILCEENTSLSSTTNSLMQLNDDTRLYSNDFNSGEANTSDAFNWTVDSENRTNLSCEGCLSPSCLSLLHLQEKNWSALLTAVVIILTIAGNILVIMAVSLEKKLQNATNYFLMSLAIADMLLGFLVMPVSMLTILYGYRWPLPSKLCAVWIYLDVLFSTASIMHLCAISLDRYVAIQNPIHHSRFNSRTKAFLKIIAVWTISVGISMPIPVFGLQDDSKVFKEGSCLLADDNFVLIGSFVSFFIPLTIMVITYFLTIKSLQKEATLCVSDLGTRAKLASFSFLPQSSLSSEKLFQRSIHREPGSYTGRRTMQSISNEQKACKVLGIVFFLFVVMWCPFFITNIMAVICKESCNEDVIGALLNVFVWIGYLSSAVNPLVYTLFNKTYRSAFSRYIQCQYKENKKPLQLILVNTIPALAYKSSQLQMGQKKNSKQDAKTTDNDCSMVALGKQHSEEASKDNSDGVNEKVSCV
Sequence of KiSS-1 receptor (Homo sapiens) (Q969F8 whole entry, looked up): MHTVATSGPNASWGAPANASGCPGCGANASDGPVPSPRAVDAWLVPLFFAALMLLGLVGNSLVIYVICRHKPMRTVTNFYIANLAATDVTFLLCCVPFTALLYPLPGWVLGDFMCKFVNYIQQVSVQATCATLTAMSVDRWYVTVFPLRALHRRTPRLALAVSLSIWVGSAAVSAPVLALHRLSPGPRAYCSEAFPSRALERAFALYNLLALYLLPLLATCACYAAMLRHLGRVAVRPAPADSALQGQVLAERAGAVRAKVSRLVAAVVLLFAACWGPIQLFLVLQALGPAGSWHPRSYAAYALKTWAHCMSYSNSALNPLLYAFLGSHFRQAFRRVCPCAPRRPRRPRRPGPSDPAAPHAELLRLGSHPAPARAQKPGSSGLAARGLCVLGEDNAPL
Sequence of Muscarinic acetylcholine receptor M1 (Homo sapiens) (P11229 whole entry, looked up): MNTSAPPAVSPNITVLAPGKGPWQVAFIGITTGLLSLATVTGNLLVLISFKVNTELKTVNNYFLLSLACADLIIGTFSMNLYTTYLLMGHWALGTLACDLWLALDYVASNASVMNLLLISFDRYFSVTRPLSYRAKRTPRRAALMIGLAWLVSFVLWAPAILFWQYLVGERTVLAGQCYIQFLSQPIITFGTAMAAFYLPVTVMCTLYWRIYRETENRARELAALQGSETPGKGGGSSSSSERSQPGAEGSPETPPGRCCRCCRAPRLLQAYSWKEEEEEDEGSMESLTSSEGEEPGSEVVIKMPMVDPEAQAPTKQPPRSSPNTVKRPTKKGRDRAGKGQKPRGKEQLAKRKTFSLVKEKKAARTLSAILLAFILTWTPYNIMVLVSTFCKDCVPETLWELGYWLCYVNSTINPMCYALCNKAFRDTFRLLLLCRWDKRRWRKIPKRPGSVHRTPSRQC

SMILES	Potency [1]	Potency [2]	Potency [3]	Potency [4]	Potency [5]	Potency [6]	Potency [7]	Potency [8]	Potency [9]	Potency [10]	Potency [11]	Potency [12]	Potency [13]	Potency [14]	Potency [15]	Potency [16]	Potency [17]	Potency [18]	Potency [19]	Potency [20]
OCc1cccc(Oc2ccccc2)c1	inactive	inactive	inactive	inactive	inactive	inactive	inactive	inactive	inactive	inactive	inactive	inactive	inactive	inactive	inactive	inactive	inactive	inactive	inactive	
O=C(O)CN(CC(=O)O)CC(=O)O	inactive	inactive	inactive	inactive	inactive	inactive	inactive	inactive	inactive	inactive	inactive	inactive	inactive	inactive	inactive	inactive	inactive	inactive	inactive	inactive
O=C(O)CCCCCCCCC(=O)O	inactive	inactive	inactive	inactive	inactive	inactive	inactive	inactive	inactive	inactive	inactive	inactive		inactive	inactive	inactive	inactive	inactive	inactive	
Nc1ccc(C(=O)O)cc1	inactive	inactive	inactive	inactive	inactive	inactive	inactive	inactive	inactive	inactive	inactive	inactive	inactive	inactive	inactive	inactive	inactive	inactive	inactive	inactive
C[Si](C)(C)N[Si](C)(C)C	inactive	inactive	inactive	inactive	inactive	inactive	inactive	inactive	inactive	inactive	inactive		inactive			inactive	inactive	inactive	inactive	inactive
Oc1cccc(O)c1	inactive	inactive	inactive	inactive	inactive	inactive	inactive	inactive	inactive	inactive	inactive	inactive	inactive	inactive	inactive	inactive	inactive	inactive		
CCCCOCCOC(=O)c1ccccc1C(=O)OCCOCCCC	47.5 µM (active) and inactive	23.8 µM (active) and 68.6 µM (active)	inactive	inactive	inactive	inactive	inactive	inactive	inactive	inactive	inactive	inactive		inactive	inactive	inactive	inactive	inactive	inactive	inactive
CC(=O)OCc1ccc2c(c1)OCO2	inactive	inactive	inactive	inactive	inactive	inactive	inactive	inactive	inactive	inactive	inactive	inactive	inactive	inactive	inactive	inactive	inactive	inactive	inactive	inactive
Cc1ccc(S(=O)(=O)Oc2ccc(N=Nc3ccc(-c4ccc(N=Nc5c(O)ccc6cc(S(=O)(=O)O)cc(S(=O)(=O)O)c56)c(C)c4)cc3C)cc2)cc1	24.4 µM (active) and 17.8 µM (active)	inactive	inactive	inactive	inactive	inactive	inactive	inactive	inactive	inactive	inactive	inactive	inactive		inactive	inactive	inactive	inactive	inactive	
C=CCNCC=C	inactive	inactive	inactive	inactive	inactive	inactive	inactive	inactive	inactive	inactive	inactive	inactive		inactive	inactive	inactive		inactive	inactive	inactive
C/C=C/c1ccc(OCC)c(O)c1	inactive	inactive	inactive	inactive	inactive	inactive	inactive	inactive	inactive	inactive	inactive		inactive		inactive	inactive	inactive	inactive	inactive	inactive
COC(=O)CCCC(=O)OC	inactive	inactive	inactive	inactive	inactive	inactive	inactive	inactive	inactive	inactive	inactive	inactive		inactive	inactive	inactive	inactive	inactive	inactive	
CCCCCCCCCCCCCO	inactive	inactive	inactive	inactive	inactive	inactive	inactive	inactive	inactive	inactive	inactive	inactive	inactive		inactive				inactive	inactive
O=C1OC(c2ccc(O)cc2)(c2ccc(O)cc2)c2ccccc21	48.2 µM (active) and inactive	24.2 µM (active) and inactive	inactive	inactive	inactive	inactive	inactive	inactive	inactive	inactive	inactive	inactive	inactive		inactive	inactive		inactive	inactive	
O=S1(=O)CCCO1	inactive	inactive	inactive	inactive	inactive	inactive	inactive	inactive	inactive	inactive	inactive	inactive	inactive	inactive	inactive	inactive	inactive	inactive	inactive	inactive
CCCCCCOCCO	inactive	inactive	inactive	inactive	inactive	inactive	inactive	inactive	inactive	inactive	inactive	inactive	inactive	inactive	inactive	inactive		inactive	inactive	
C=C(C)OC(C)=O	inactive	inactive	inactive	inactive	inactive	inactive	inactive	inactive	inactive	inactive	inactive	inactive	inactive	inactive	inactive	inactive	inactive	inactive	inactive	
CC(C)OC(=O)COc1ccc(Cl)cc1Cl	inactive	inactive	inactive	inactive	inactive	inactive	inactive	inactive	inactive	inactive	inactive		inactive	inactive		inactive		inactive	inactive	
CCOCCO	inactive	inactive	inactive	inactive	inactive	inactive	inactive	inactive	inactive	inactive	inactive	inactive		inactive		inactive	inactive	inactive	inactive	
c1ccc2ccccc2c1	inactive	inactive	inactive	inactive	inactive	inactive	inactive	inactive	inactive	inactive	inactive	inactive		inactive	inactive	inactive	inactive			
O=c1cc[nH]c(=O)[nH]1	inactive	inactive	inactive	inactive	inactive	inactive	inactive	inactive	inactive	inactive	inactive		inactive	inactive	inactive	inactive	inactive	inactive	inactive	
c1ccc2cc3ccccc3cc2c1	inactive	inactive	inactive	inactive	inactive	inactive	inactive	inactive	inactive	inactive	inactive	inactive	inactive			inactive	inactive	inactive	inactive	inactive
NC(=O)N/N=C/c1ccc([N+](=O)[O-])o1	inactive	inactive and 30.6 µM (active)	inactive	inactive	inactive	inactive	inactive	inactive	inactive	inactive	inactive	inactive	inactive	inactive	inactive	inactive	inactive	inactive	inactive	inactive
CN(C)CCCN	inactive	inactive	inactive	inactive	inactive	inactive	inactive	inactive	inactive	inactive	inactive	inactive	inactive		inactive	inactive		inactive	inactive	
NC(=O)OCC(COC(N)=O)c1ccccc1	inactive	inactive	inactive	inactive	inactive	inactive	inactive	inactive	inactive	inactive	inactive	inactive	inactive	inactive	inactive	inactive	inactive	inactive	inactive	inactive
CCC(=O)OC/C=C/c1ccccc1	inactive	inactive	inactive	inactive	inactive	inactive	inactive	inactive	inactive	inactive	inactive	inactive		inactive	inactive	inactive	inactive	inactive	inactive	inactive
CCCCCCC=O	inactive	inactive	inactive	inactive	inactive	inactive	inactive	inactive	inactive	inactive	inactive	inactive	inactive	inactive	inactive	inactive	inactive	inactive	inactive	inactive
COC(=O)C(C)Oc1ccc(Oc2ncc(C(F)(F)F)cc2Cl)cc1 (stereo not given)	inactive	inactive	inactive	inactive	inactive	inactive	inactive	inactive	inactive	inactive	inactive		inactive	inactive	inactive	inactive	inactive	inactive	inactive	
CC(C)CC(=O)CC(C)CC(C)C (stereo not given)	inactive	inactive	inactive	inactive	inactive	inactive	inactive	inactive	inactive	inactive	inactive	inactive	inactive	inactive	inactive	inactive	inactive	inactive	inactive	
CCCCCCCCCC	inactive	inactive	inactive	inactive	inactive	inactive	inactive	inactive	inactive	inactive	inactive	inactive	inactive	inactive	inactive	inactive	inactive	inactive		inactive
